The values below come from PubChem BioAssay.

Test [1] is described as follows: inhibitors of TNFa-induced NFkB p65 translocation, primary screen, imaging, HUVEC, MLSMR starter and 10KST1 sets (AID 438;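 active = inhibition above 20% together with a positive visual image hit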;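 also: compound added about 3h40 before a 20 min TNFalpha stimulation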;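 as to inhibition: signal is the nuclear over cytoplasmic p65 intensity ratio per well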). As to conditions: HUVEC TNFa-induced p65 nuclear translocation; cell count: measured here: nuclei count (cytotoxicity indicator), at 2.08 µM; inhibition: at 2 µM, stronger effect = higher value, 0% TNFa-plus-vehicle, 100% no-TNFa wells.
A short description of test [2]: inhibitors of mutant huntingtin aggregation, primary screen, imaging, exon1htt(103Q)mCFP cells, high-content imaging (AID 483;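 active = visual image review flags a hit and inhibition of aggregation exceeds 20%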;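 also: compound exposure lasted 3 days before fixation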;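 as to nuclei count: percent of the per-plate median nuclei count of sample wells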). The settings on record: exon1htt(103Q)mCFP cell line, aggregate imaging, at 2 µM; inhibition of aggregation: stronger effect = higher value; nuclei count: measured here: cell count, toxicity.
The nature of test [3]: inhibitors of E-selectin induction by TNFa, primary screen, imaging, HUVEC, immunofluorescence, MLSMR starter and 10KST1 sets (AID 487;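 active = visually confirmed hit in the image check and inhibition above 20%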;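 as to inhibition: signal is fraction of cell area covered by stained E-selectin grains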;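 as to nuclei count: 100% = median nuclei count of all wells on the same plate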). The settings on record: HUVEC TNFalpha-induced E-selectin immunofluorescence imaging, at 2 µM; inhibition: stronger effect = higher value; nuclei count: measured here: cell number, toxicity.
Test [4] deals with Voltage-gated potassium channel subunit beta-2 (Rattus norvegicus) (UniProt P62483). Put plainly: KvBeta enzyme negative modulators, primary screen, biochemical, NADPH fluorescence (AID 622;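 active = fluorescence slope higher than the sample average by over 3 SD, cut at about -0.22 in these data, passing the limit was not always enough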;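 also: slope of raw intensity against log time taken from 70 to 1610 s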). The settings on record: recombinant KvBeta, 4-cyanobenzaldehyde reduction, at 10 µM, stronger effect = higher value.
For test [5] the target is unchanged. As to the kind of experiment: KvBeta positive modulators, primary screen, biochemical, NADPH fluorescence (AID 623;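 active = NADPH fluorescence slope more negative than the mean of all samples by about 3 SD, 99.7% confidence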;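 also: fluorescence intensity change per second fitted from 20 to 320 s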). The settings on record: Recombinant KvBeta, NADPH fluorescence decrease slope, 10 min; at 10 µM; stronger effect = lower value.
The target of test [6] is Alpha-2C adrenergic receptor (Homo sapiens) (UniProt P18825). As to the kind of experiment: modulators of alpha2C/GIRK thallium flux, primary screen, cell-based, HEK293 alpha2C/GIRK1/2 (AID 624;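 active = fluorescence slope after compound addition differing from the mean of all screened samples at 99.7% confidence, in either direction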;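 also: slope of fluorescence ratio to pre-addition baseline per second over 15 to 24 s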). The settings on record: thallium flux BTC fluorescence, at 10 µM, actives lie on both sides.
Test [7] is described as follows: inhibitors of Sendai virus-induced IRF3 signaling, primary screen, TLR/RLR signaling modifier project, cell-based, Sendai virus stimulus, luciferase, 10K MLSCN set (AID 602276;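 active = inhibition at or above 50% at 10 µM; inactive = inhibition below 50%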;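 also: firefly luciferase from ISG56 promoter only with Renilla not read in this screen; 0% = Sendai virus plus DMSO and 100% = medium plus DMSO without virus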). As to conditions: HEK293 RL24 IRF3 luciferase reporter, at 10 µM, stronger effect = higher value. In general terms: A reporter such as luciferase makes a cellular process visible.
A short description of test [8]: inhibitors of poly I:C-induced TLR3 signaling, primary screen, cell-based, poly I:C stimulus, luciferase, 10K MLSCN set (AID 602277). The settings on record: HEK293-TLR3 RL24 IRF3 luciferase reporter, at 10 µM, stronger effect = higher value.

The structures appear in SMILES notation. Active and inactive are the calls of the source.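 The calls were made as follows, unless noted: active = inhibition of the reporter signal at or above 50%; inactive = inhibition below 50%.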

Sequence of Voltage-gated potassium channel subunit beta-2 (Rattus norvegicus) (P62483 whole entry, looked up): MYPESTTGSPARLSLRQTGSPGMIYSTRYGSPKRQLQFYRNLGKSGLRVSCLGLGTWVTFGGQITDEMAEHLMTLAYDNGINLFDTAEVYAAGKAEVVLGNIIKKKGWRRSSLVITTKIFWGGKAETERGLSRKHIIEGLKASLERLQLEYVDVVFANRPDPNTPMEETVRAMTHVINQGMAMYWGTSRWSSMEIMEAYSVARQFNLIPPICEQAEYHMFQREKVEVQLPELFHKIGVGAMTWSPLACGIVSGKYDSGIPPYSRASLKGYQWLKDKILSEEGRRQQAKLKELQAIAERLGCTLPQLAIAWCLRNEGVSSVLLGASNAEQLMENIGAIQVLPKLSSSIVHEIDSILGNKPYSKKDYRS
Sequence of Alpha-2C adrenergic receptor (Homo sapiens) (P18825 whole entry, looked up): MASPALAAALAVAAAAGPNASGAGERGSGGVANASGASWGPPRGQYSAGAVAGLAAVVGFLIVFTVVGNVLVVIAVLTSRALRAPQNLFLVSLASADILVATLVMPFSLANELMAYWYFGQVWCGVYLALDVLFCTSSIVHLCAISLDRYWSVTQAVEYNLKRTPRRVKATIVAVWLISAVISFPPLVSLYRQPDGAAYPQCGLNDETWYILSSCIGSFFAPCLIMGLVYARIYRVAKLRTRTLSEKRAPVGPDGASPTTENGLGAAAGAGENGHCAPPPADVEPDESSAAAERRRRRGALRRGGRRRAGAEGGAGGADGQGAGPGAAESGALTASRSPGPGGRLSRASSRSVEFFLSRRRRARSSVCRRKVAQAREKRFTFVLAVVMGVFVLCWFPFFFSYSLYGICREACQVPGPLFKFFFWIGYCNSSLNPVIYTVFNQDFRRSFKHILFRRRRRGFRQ

Take `Cc1ccc2[nH]c(=O)c(CN(CCCN3CCOCC3)C(=O)Nc3cccc(Cl)c3)cc2c1`: in test [1], the cell count was 724. Further, the inhibition is 21.3% (inactive) in test [1], 8% (inactive) in test [3], 13.4% (inactive) in test [7] and 4.8% (inactive) in test [8]. The inhibition of aggregation in test [2] was -15.9% (inactive). Besides, the nuclei count in test [2] was 89%; in test [3], 131%. Besides, the fluorescence slope in test [4] is -0.597 (inactive). For the same molecule, the NADPH fluorescence slope in test [5] is -5.2e-05 (inactive). The slope in test [6] is 0.00418 (inactive).

Consider `O=C(O)Cn1nc2ccccc2n1`, for which the cell count in test [1] was found to be 396. Also, the inhibition in test [1] is 5% (inactive); in test [3], -55.1% (inactive); in test [7] it was 14.6% (inactive); in test [8], 11.8% (inactive). In addition, the inhibition of aggregation in test [2] was 10.5% (inactive). Moreover, the nuclei count worked out at 100% in test [2] and 98.8% in test [3]. Further, the fluorescence slope in test [4] was -0.4 (inactive). In test [5], the NADPH fluorescence slope is 1.5e-05 (inactive). Also, the slope in test [6] was 0.00551 (inactive).

For `Cc1cccc(N2CCN(C(=O)C3CCCN(S(=O)(=O)c4c(C)noc4C)C3)CC2)c1C` (centres undefined), in test [1], the cell count stood at 599. Moreover, the inhibition in test [1] was -2.3% (inactive); in test [3] it was -85.1% (inactive); in test [7] it was 8.68% (inactive); in test [8] it was 1.25% (inactive). For the same molecule, the inhibition of aggregation in test [2] is -11.6% (inactive). Besides, the nuclei count in test [2] amounted to 102%; in test [3], 125%. Besides, the fluorescence slope in test [4] is -0.571 (inactive). In addition, the NADPH fluorescence slope in test [5] is -2.7e-05 (inactive). Moreover, the slope in test [6] was 0.00588 (inactive).

Turning to `Cc1cc(OCC(=O)N2CCCC2)cc(C)c1Cl`, the cell count in test [1] was determined as 633. In addition, the inhibition in test [1] was 6.6% (inactive); in test [3], -128% (inactive); in test [7] it was 4.42% (inactive); in test [8] it was -0.933% (inactive). For the same molecule, the inhibition of aggregation in test [2] is 3.4% (inactive). Besides, the nuclei count in test [2] amounted to 95%; in test [3], 99.5%. Further, the fluorescence slope in test [4] is -0.601 (inactive). Moreover, in test [5], the NADPH fluorescence slope was -7.6e-05 (inactive). For the same molecule, in test [6], the slope was 0.00573 (inactive).

Regarding `COC(=O)c1ccc(CSc2nnc(-c3ccncc3)o2)o1`, the cell count in test [1] was found to be 612. The inhibition is -2.2% (inactive) in test [1], -31.9% (inactive) in test [3], 12% (inactive) in test [7] and 13.9% (inactive) in test [8]. Also, the inhibition of aggregation in test [2] is -8% (inactive). The nuclei count in test [2] stood at 139%; in test [3], 114%. In test [4], the fluorescence slope is -0.596 (inactive). Besides, the NADPH fluorescence slope in test [5] was -3.4e-05 (inactive). Moreover, in test [6], the slope was 0.00373 (inactive).

Take `Cc1cccc(N2C(=O)CC(N3CCN(c4cccc(C(F)(F)F)c4)CC3)C2=O)c1` (centres undefined): the cell count in test [1] was 593. The inhibition in test [1] was -7.2% (inactive); in test [3], -13.6% (inactive); in test [7], 10.3% (inactive); in test [8], 36.4% (inactive). Besides, the inhibition of aggregation in test [2] was 3.8% (inactive). Moreover, the nuclei count was 126% in test [2] and 119% in test [3]. For the same molecule, the fluorescence slope in test [4] is -0.386 (inactive). In addition, the NADPH fluorescence slope in test [5] was 8.5e-06 (inactive). Further, the slope in test [6] was 0.00436 (inactive).

For `N#CC1=C(N)Oc2c(ccc3cccnc23)C1c1cccnc1` (centres undefined), the cell count in test [1] is 749. The inhibition is 7.3% (inactive) in test [1], -67.8% (inactive) in test [3], 47.8% (inactive) in test [7] and 45.8% (inactive) in test [8]. Also, in test [2], the inhibition of aggregation was 4.4% (inactive). The nuclei count in test [2] worked out at 89%; in test [3], 130%. In addition, in test [4], the fluorescence slope was -0.469 (inactive). The NADPH fluorescence slope in test [5] was -2e-05 (inactive). Also, the slope in test [6] was 0.0058 (inactive).

Regarding `CC1CCc2nn(CC(=O)N3CCN(C(=O)c4ccco4)CC3)cc2C1` (centres undefined), the cell count in test [1] amounted to 758. For the same molecule, the inhibition is -8.5% (inactive) in test [1], -41% (inactive) in test [3], 6.35% (inactive) in test [7] and 25.7% (inactive) in test [8]. In addition, in test [2], the inhibition of aggregation was -12% (inactive). The nuclei count in test [2] was found to be 112%; in test [3], 107%. Also, the fluorescence slope in test [4] was -0.585 (inactive). For the same molecule, in test [5], the NADPH fluorescence slope was -5.6e-05 (inactive). The slope in test [6] was 0.0063 (inactive).

For `O=c1[nH]c(/C(=N\O)c2ccccc2)no1`, the cell count in test [1] was 462. The inhibition in test [1] is 2% (inactive); in test [3], -11.8% (inactive); in test [7] it was 7.11% (inactive); in test [8], 24.8% (inactive). The inhibition of aggregation in test [2] was -5% (inactive). For the same molecule, the nuclei count in test [2] stood at 109%; in test [3], 111%. Besides, the fluorescence slope in test [4] was -0.421 (inactive). Further, in test [5], the NADPH fluorescence slope is -0.000106 (inactive). Besides, the slope in test [6] was 0.00496 (inactive).

As to `O=C(Nc1ccc(N2CCCC2)cc1)c1cccc(F)c1`, the cell count in test [1] is 694. Further, the inhibition in test [1] was 1.6% (inactive); in test [3], -83.5% (inactive); in test [7], 11.4% (inactive); in test [8], -67.8% (inactive). In addition, the inhibition of aggregation in test [2] is 24.1% (inactive). The nuclei count in test [2] was 94.5%; in test [3] it was 148%. For the same molecule, the fluorescence slope in test [4] is -0.436 (inactive). In addition, in test [5], the NADPH fluorescence slope is 7e-06 (inactive). In test [6], the slope was 0.0066 (inactive).

On to `CCOC(=O)C1CCCN(Cc2nc(N)nc(Nc3ccc(C)cc3)n2)C1` (centres undefined), for which the cell count in test [1] amounted to 580. In addition, the inhibition in test [1] is 1% (inactive); in test [3], -41.3% (inactive); in test [7] it was 22.6% (inactive); in test [8] it was 17.2% (inactive). The inhibition of aggregation in test [2] was -0.6% (inactive). Besides, the nuclei count in test [2] worked out at 90.1%; in test [3], 130%. Further, in test [4], the fluorescence slope is -0.438 (inactive). In test [5], the NADPH fluorescence slope was -0.000102 (inactive). The slope in test [6] is 0.00446 (inactive).

For `Cc1ccc(S(=O)(=O)N(CCO)c2cc3c(s2)CCCC3)cc1`, in test [1], the cell count came to 689. Further, the inhibition in test [1] was -0.8% (inactive); in test [3], -151% (inactive); in test [7] it was 9.96% (inactive); in test [8] it was 21.8% (inactive). Further, the inhibition of aggregation in test [2] is 20.5% (inactive). Moreover, the nuclei count in test [2] was 73.1%; in test [3], 117%. Besides, in test [4], the fluorescence slope is -0.404 (inactive). For the same molecule, in test [5], the NADPH fluorescence slope is -2.1e-05 (inactive). For the same molecule, the slope in test [6] was 0.00447 (inactive).

Turning to `COc1cccc(NC(=O)NC2(C(F)(F)F)Oc3ccccc3O2)c1`, the cell count in test [1] came out at 684. The inhibition in test [1] is -12.7% (inactive); in test [3] it was -125% (inactive); in test [7], 12.9% (inactive); in test [8], 24.9% (inactive). For the same molecule, the inhibition of aggregation in test [2] was 0% (inactive). Further, the nuclei count was 105% in test [2] and 120% in test [3]. Besides, the fluorescence slope in test [4] is -0.476 (inactive). Further, in test [5], the NADPH fluorescence slope is -0.000362 (inactive). Moreover, in test [6], the slope was 0.00501 (inactive).

Regarding `COc1ccc(CCNC(=O)c2cc3sc(Cl)cc3n2C)cc1OC`, the cell count in test [1] came out at 611. Besides, the inhibition in test [1] is 4.1% (inactive); in test [3], 2.3% (inactive); in test [7], -15.3% (inactive); in test [8], -18.8% (inactive). Moreover, the inhibition of aggregation in test [2] was -8.1% (inactive). Moreover, the values for the nuclei count in test [2] and in test [3] were 99.5% and 89%, respectively. Moreover, the fluorescence slope in test [4] is -0.626 (inactive). In addition, the NADPH fluorescence slope in test [5] was -4e-05 (inactive). In addition, in test [6], the slope was 0.00715 (inactive).

One may read the inhibition as the drop in the measured response relative to a control, in per cent.
